# Laboratory results as given in publication PMC8384837, “Expanding the binding specificity for RNA recognition by a PUF domain”.
# Legend:
# Test in all cases: yeast three-hybrid, YBZ-1, SC-Leu-His + 0.5 mM 3-AT, 4 days
# Details in all cases: tags: N-Gal4 AD-HA kept; label: inside an RPR1-promoter hybrid RNA with tandem MS2 sites; ssRNA
# PUM1 PUF domain R5-QIR = PUM1 PUF domain R5-QIR (Homo sapiens, UniProt Q14671 828-1176, C1007Q;R1008I;Q1011R)
# Procedure, shortened: (§1)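 Matching RNA elements and Pumilio-1 PUF domain libraries, randomized at the three base-contacting residues of every repeat, were co-expressed from a centromeric plasmid in strain YBZ-1 (LexA–MS2 coat fusion, HIS3 reporter). The repeat regions were PCR-amplified and Illumina-sequenced from cells grown four days on SC-Leu (input) or SC-Leu-His + 0.5 mM 3-AT (selection). The interaction score is the log change in variant frequency from input to selection. It is computed in log2, with a pseudocount of 1 for absent variants.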
# PUM1 PUF domain R5-RTL = PUM1 PUF domain R5-RTL (Homo sapiens, UniProt Q14671 828-1176, C1007R;R1008T;Q1011L)
# Sequence of PUM1 PUF domain R5-RTL (Q14671 828-1176 C1007R/R1008T/Q1011L): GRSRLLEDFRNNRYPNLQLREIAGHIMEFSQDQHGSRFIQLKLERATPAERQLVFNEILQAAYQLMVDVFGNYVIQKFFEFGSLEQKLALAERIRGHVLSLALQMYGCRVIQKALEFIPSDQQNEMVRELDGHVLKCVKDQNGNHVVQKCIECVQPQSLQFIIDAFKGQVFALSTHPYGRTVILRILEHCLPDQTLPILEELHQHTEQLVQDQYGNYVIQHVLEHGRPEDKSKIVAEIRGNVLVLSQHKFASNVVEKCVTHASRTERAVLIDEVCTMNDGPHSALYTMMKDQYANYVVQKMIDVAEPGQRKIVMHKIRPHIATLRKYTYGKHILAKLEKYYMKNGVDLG
# Procedure, shortened: as §1
# PUM1 PUF domain R5-KSK = PUM1 PUF domain R5-KSK (Homo sapiens, UniProt Q14671 828-1176, C1007K;R1008S;Q1011K)
# Procedure, shortened: as §1
# PUM1 PUF domain R7-QND = PUM1 PUF domain R7-QND (Homo sapiens, UniProt Q14671 828-1176, S1079Q;E1083D)
# Sequence of PUM1 PUF domain R7-QND (Q14671 828-1176 S1079Q/E1083D): as the sequence (Q14671 828-1176 C1007R/R1008T/Q1011L) above, with R180C, T181R, L184Q, S252Q, E256D counted along it
# Procedure, shortened: as §1
# PUM1 PUF domain R8-PFV = PUM1 PUF domain R8-PFV (Homo sapiens, UniProt Q14671 828-1176, N1122P;Y1123F;Q1126V)
# Sequence of PUM1 PUF domain R8-PFV (Q14671 828-1176 N1122P/Y1123F/Q1126V): as the sequence (Q14671 828-1176 C1007R/R1008T/Q1011L) above, with R180C, T181R, L184Q, N295P, Y296F, Q299V counted along it
# Procedure, shortened: as §1
# PUM1 PUF domain R3-GRG = PUM1 PUF domain R3-GRG (Homo sapiens, UniProt Q14671 828-1176, C935G;Q939G)
# Procedure, shortened: as §1
# PUM1 PUF domain R3-LFL = PUM1 PUF domain R3-LFL (Homo sapiens, UniProt Q14671 828-1176, C935L;R936F;Q939L)
# Procedure, shortened: as §1
# PUM1 PUF domain R3-RIR = PUM1 PUF domain R3-RIR (Homo sapiens, UniProt Q14671 828-1176, C935R;R936I;Q939R)
# Sequence of PUM1 PUF domain R3-RIR (Q14671 828-1176 C935R/R936I/Q939R): as the sequence (Q14671 828-1176 C1007R/R1008T/Q1011L) above, with C108R, R109I, Q112R, R180C, T181R, L184Q counted along it
# Procedure, shortened: as §1
# PUM1 PUF domain R1-TFR = PUM1 PUF domain R1-TFR (Homo sapiens, UniProt Q14671 828-1176, S863T;R864F;Q867R)
# Sequence of PUM1 PUF domain R1-TFR (Q14671 828-1176 S863T/R864F/Q867R): as the sequence (Q14671 828-1176 C1007R/R1008T/Q1011L) above, with S36T, R37F, Q40R, R180C, T181R, L184Q counted along it
# Procedure, shortened: as §1
# PUM1 PUF domain R1-CIR = PUM1 PUF domain R1-CIR (Homo sapiens, UniProt Q14671 828-1176, S863C;R864I;Q867R)
# Sequence of PUM1 PUF domain R1-CIR (Q14671 828-1176 S863C/R864I/Q867R): as the sequence (Q14671 828-1176 C1007R/R1008T/Q1011L) above, with S36C, R37I, Q40R, R180C, T181R, L184Q counted along it
# Procedure, shortened: as §1
# PUM1 PUF domain R1-KRQ = PUM1 PUF domain R1-KRQ (Homo sapiens, UniProt Q14671 828-1176, S863K)
# Sequence of PUM1 PUF domain R1-KRQ (Q14671 828-1176 S863K): as the sequence (Q14671 828-1176 C1007R/R1008T/Q1011L) above, with S36K, R180C, T181R, L184Q counted along it
# Procedure, shortened: as §1
# PUM1 PUF domain R8-KKA = PUM1 PUF domain R8-KKA (Homo sapiens, UniProt Q14671 828-1176, N1122K;Y1123K;Q1126A)
# Procedure, shortened: as §1
# PUM1 PUF domain R7-GRV = PUM1 PUF domain R7-GRV (Homo sapiens, UniProt Q14671 828-1176, S1079G;N1080R;E1083V)
# Sequence of PUM1 PUF domain R7-GRV (Q14671 828-1176 S1079G/N1080R/E1083V): as the sequence (Q14671 828-1176 C1007R/R1008T/Q1011L) above, with R180C, T181R, L184Q, S252G, N253R, E256V counted along it
# Procedure, shortened: as §1
# PUM1 PUF domain R7-KFR = PUM1 PUF domain R7-KFR (Homo sapiens, UniProt Q14671 828-1176, S1079K;N1080F;E1083R)
# Procedure, shortened: as §1
# PUM1 PUF domain R1-KNR = PUM1 PUF domain R1-KNR (Homo sapiens, UniProt Q14671 828-1176, S863K;R864N;Q867R)
# Procedure, shortened: as §1
# PUM1 PUF domain R6-TWA = target: T1, PUM1 PUF domain R6-TWA (Homo sapiens, UniProt Q14671 828-1176, N1043T;Y1044W;Q1047A)
# T1 sequence: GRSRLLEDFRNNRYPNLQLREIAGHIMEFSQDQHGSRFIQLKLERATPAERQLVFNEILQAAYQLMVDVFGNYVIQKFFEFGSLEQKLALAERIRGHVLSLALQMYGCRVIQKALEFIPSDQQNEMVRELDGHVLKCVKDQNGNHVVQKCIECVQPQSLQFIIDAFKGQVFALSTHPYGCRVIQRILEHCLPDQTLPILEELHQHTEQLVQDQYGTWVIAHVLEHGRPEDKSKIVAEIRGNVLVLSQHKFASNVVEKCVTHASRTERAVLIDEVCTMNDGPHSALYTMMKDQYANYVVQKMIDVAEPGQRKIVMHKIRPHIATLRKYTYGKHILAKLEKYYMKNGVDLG
# Procedure, shortened: as §1
# Sequence of PUM1 PUF domain R5-QIR (Q14671 828-1176 C1007Q/R1008I/Q1011R): as the sequence (Q14671 828-1176 C1007R/R1008T/Q1011L) above, with R180Q, T181I, L184R counted along it
sequence,measurement,setting,value
GGCUAGAACUAGUGGAUCCCCCGGCGCCCGGCGGCUCGAGCCCGGGUAAGUGUCAAUAGUCUGCAUGCCGCCGGGCGCCAUGCCUGCAGGUCGACUCUAGAAAACAUG,binding signal,PUM1 PUF domain R5-QIR,3.55 log2 enrichment (interaction score)
same,binding signal,PUM1 PUF domain R5-RTL,2.38 log2 enrichment (interaction score)
same,binding signal,PUM1 PUF domain R5-KSK,3.19 log2 enrichment (interaction score)
GGCUAGAACUAGUGGAUCCCCCGGCGCCCGGCGGCUCGAGCCCGGGUAAGUGUUAAUAGUCUGCAUGCCGCCGGGCGCCAUGCCUGCAGGUCGACUCUAGAAAACAUG,binding signal,PUM1 PUF domain R5-QIR,1.95 log2 enrichment (interaction score)
GGCUAGAACUAGUGGAUCCCCCGGCGCCCGGCGGCUCGAGCCCGGGUAAGUGUAAAUAGUCUGCAUGCCGCCGGGCGCCAUGCCUGCAGGUCGACUCUAGAAAACAUG,binding signal,PUM1 PUF domain R7-QND,3.96 log2 enrichment (interaction score)
same,binding signal,PUM1 PUF domain R8-PFV,1.89 log2 enrichment (interaction score)
same,binding signal,PUM1 PUF domain R3-GRG,2.99 log2 enrichment (interaction score)
same,binding signal,PUM1 PUF domain R3-LFL,1.59 log2 enrichment (interaction score)
GGCUAGAACUAGUGGAUCCCCCGGCGCCCGGCGGCUCGAGCCCGGGUAAGUGUAAGUAGUCUGCAUGCCGCCGGGCGCCAUGCCUGCAGGUCGACUCUAGAAAACAUG,binding signal,PUM1 PUF domain R3-RIR,5.02 log2 enrichment (interaction score)
same,binding signal,PUM1 PUF domain R3-GRG,0.98 log2 enrichment (interaction score)
same,binding signal,PUM1 PUF domain R3-LFL,4.75 log2 enrichment (interaction score)
GGCUAGAACUAGUGGAUCCCCCGGCGCCCGGCGGCUCGAGCCCGGGUAAGUGUAAUUAGUCUGCAUGCCGCCGGGCGCCAUGCCUGCAGGUCGACUCUAGAAAACAUG,binding signal,PUM1 PUF domain R3-RIR,4.33 log2 enrichment (interaction score)
GGCUAGAACUAGUGGAUCCCCCGGCGCCCGGCGGCUCGAGCCCGGGUAAGUGUAAAUCGUCUGCAUGCCGCCGGGCGCCAUGCCUGCAGGUCGACUCUAGAAAACAUG,binding signal,PUM1 PUF domain R1-TFR,6.07 log2 enrichment (interaction score)
same,binding signal,PUM1 PUF domain R1-CIR,4.43 log2 enrichment (interaction score)
same,binding signal,PUM1 PUF domain R1-KRQ,5.97 log2 enrichment (interaction score)
GGCUAGAACUAGUGGAUCCCCCGGCGCCCGGCGGCUCGAGCCCGGGUAAGCGUAAAUAGUCUGCAUGCCGCCGGGCGCCAUGCCUGCAGGUCGACUCUAGAAAACAUG,binding signal,PUM1 PUF domain R8-PFV,2.24 log2 enrichment (interaction score)
same,binding signal,PUM1 PUF domain R8-KKA,2.4 log2 enrichment (interaction score)
GGCUAGAACUAGUGGAUCCCCCGGCGCCCGGCGGCUCGAGCCCGGGUAAGUUUAAAUAGUCUGCAUGCCGCCGGGCGCCAUGCCUGCAGGUCGACUCUAGAAAACAUG,binding signal,PUM1 PUF domain R7-GRV,2.62 log2 enrichment (interaction score)
same,binding signal,PUM1 PUF domain R7-KFR,6.28 log2 enrichment (interaction score)
GGCUAGAACUAGUGGAUCCCCCGGCGCCCGGCGGCUCGAGCCCGGGUAAGUGUAAAUUGUCUGCAUGCCGCCGGGCGCCAUGCCUGCAGGUCGACUCUAGAAAACAUG,binding signal,PUM1 PUF domain R1-CIR,0.87 log2 enrichment (interaction score)
same,binding signal,PUM1 PUF domain R1-KNR,6.76 log2 enrichment (interaction score)
GGCUAGAACUAGUGGAUCCCCCGGCGCCCGGCGGCUCGAGCCCGGGUAAGUGUAAAUGGUCUGCAUGCCGCCGGGCGCCAUGCCUGCAGGUCGACUCUAGAAAACAUG,binding signal,PUM1 PUF domain R1-KNR,3.86 log2 enrichment (interaction score)
GGCUAGAACUAGUGGAUCCCCCGGCGCCCGGCGGCUCGAGCCCGGGUAAGUGAAAAUAGUCUGCAUGCCGCCGGGCGCCAUGCCUGCAGGUCGACUCUAGAAAACAUG,binding signal,PUM1 PUF domain R6-TWA,4.52 log2 enrichment (interaction score)
GGCUAGAACUAGUGGAUCCCCCGGCGCCCGGCGGCUCGAGCCCGGGUAAGUCUAAAUAGUCUGCAUGCCGCCGGGCGCCAUGCCUGCAGGUCGACUCUAGAAAACAUG,binding signal,PUM1 PUF domain R7-KFR,5.33 log2 enrichment (interaction score)
